Screening results deposited in PubChem by National Center for Advancing Translational Sciences (NCATS).
FMDV antiviral: blocks foot and mouth disease virus | hit rate 1.2% among 410,000 | Potency, µM (series often up to 57.9 µM), for inactives: at the top dose activity change, negative = inhibition, actives largely listed as inhibitors | FMDV antiviral cell-based qHTS; calls by dose curve; tested in HEK293T cells; also: read-out not given here; potency is read from the fitted curve at half-maximal effect; nearly all actives have a fitted effect of over 45% in size
HCMV antiviral: blocks human cytomegalovirus replication; hit rate 4.5% among 410,000; activity change, negative = inhibition, % at 57.5 µM; HFF cells, HCMV-luciferase reporter, 72 h; stronger effect = lower value; in the data active = activity change below about -60%; inconclusive = no clear call, values can overlap the other calls; inactive = above about -39%
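Inhibition of viral replication was scored as loss of reporter luminescence in HFFs infected with HCMV-luciferase (MOI 1 PFU/cell) for 72 h; compounds tested at 2 doses, normalized to buffer and Salinomycin controls.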
AmpC inh no detg: AmpC beta-lactamase inhibition without detergent; P00811; AmpC nitrocefin hydrolysis, absorbance 480 nm, 0.0001% Triton; Potency, µM (titrated, usually from 57.1 µM), inactives show top-dose activity change, negative = inhibition, actives largely listed as inhibitors; hit rate 0.52% among 330,000;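 also: potency is read from the fitted curve at half-maximal effect; plate controls were no compound for no effect and no enzyme for full effect; nearly all actives have a fitted effect of over 20% in size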
Target sequence (P00811 whole entry, looked up): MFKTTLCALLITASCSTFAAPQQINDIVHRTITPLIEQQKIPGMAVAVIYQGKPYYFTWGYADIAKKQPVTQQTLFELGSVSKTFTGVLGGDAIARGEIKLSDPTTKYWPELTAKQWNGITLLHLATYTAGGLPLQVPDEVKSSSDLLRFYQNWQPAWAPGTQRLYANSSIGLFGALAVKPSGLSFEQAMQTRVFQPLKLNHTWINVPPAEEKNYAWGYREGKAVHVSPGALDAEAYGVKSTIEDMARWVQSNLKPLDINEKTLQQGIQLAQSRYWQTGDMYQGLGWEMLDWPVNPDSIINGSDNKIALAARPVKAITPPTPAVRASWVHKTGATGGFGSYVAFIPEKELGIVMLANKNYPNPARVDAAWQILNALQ
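AmpC (5.3 nM in the dispensed reagent) in 20 mM phosphate pH 7.0 with 0.01% (detergent screen) or 0.0001% Triton X-100 was preincubated with compounds for 15 min at room temperature. Nitrocefin was then added from an 800 uM solution, and hydrolysis was followed at 480 nm.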
HCV inh: HCV inhibition; Huh7.5.1 HCVcc-Cre infection, luciferase reporter, 44 h; Potency, µM (top dose mostly 41.8 µM), inactives show at the highest dose activity change, negative = inhibition, hits mostly inhibitors; hit rate 3.4% among 340,000; also: potency is read from the fitted curve at half-maximal effect
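Compounds are dispensed onto cells plated 4 h earlier at 1,000 per well, with HCVcc-Cre virus (about 0.5 moi) added next. Following 44 h of culture, luminescent signal is measured for 15 sec after 15 min with substrate at room temperature.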
AmpC detergent: blocks E. coli AmpC beta-lactamase in detergent assay; AmpC hydrolysis of nitrocefin, absorbance 480 nm, 0.01% Triton; Potency, µM (series often up to 114 µM), without a hit: top-dose activity change, negative = inhibition, hits mostly inhibitors; hit rate 0.041% among 370,000; AID 485294;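 also: potency is read from the fitted curve at half-maximal effect; 0% = no-compound wells and -100% = no-enzyme wells; nearly all actives have a fitted effect of over 25% in size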
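AmpC (5.3 nM in the dispensed reagent) in 20 mM phosphate pH 7.0 with 0.01% (detergent screen) or 0.0001% Triton X-100 was preincubated with compounds for 15 min at room temperature. Nitrocefin was then added from an 800 uM solution, and hydrolysis was followed at 480 nm.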
Active calls of the source: *; ? = inconclusive; . = no result shown; ! = a repeat was not active. Most compounds without a hit are left out; they make up all but 7.3% or so of the library. Unless noted, calls follow the shape of the dose curve; as a rule, active = well fitted curve in the direction sought with a large enough effect; inconclusive = small, poorly fitted or top-dose-only effect, or another doubt; inactive = no such curve, though single readings can be large; an effect the other way counts as inactive or inconclusive. Unless noted, % is scaled to controls: 0 for no effect and ±100 for the full control effect.

SMILES	FMDV antiviral	HCMV antiviral	AmpC inh no detg	HCV inh	AmpC detergent
COc1ccc2c(c1)C1=C(CC2)C(c2ccc(C)cc2)NC(=S)N1 (stereo not drawn)	-0.6%	?	-53.3%	11.2µM*	-14.4%
O=C(CSc1cn(Cc2ccccc2)c2ccccc12)N1CCOCC1	52.2%	58.9	44.7µM*	-8.1%	?
CC1(C)C(c2ccccc2)=NC(c2ccccc2)N1O (stereo not drawn)	11.4%	-34.7	5.3%	-6.5%	-0.5%
Nc1c2c(nc3ccccc13)N(C1CCCCC1)CC2	-5.3%	-19.8	-30.6%	0.316µM*	-8.0%
CCOC(=O)Nc1ccc(OC)c([N+](=O)[O-])c1	5.8%	-19.8	-21.0%	-7.6%	?
CCCCN(Cc1ccccc1)S(=O)(=O)c1cc(Br)cc2c1N(C(=O)C1CC1)CC2	28.2%	-33.3	.	.	1.1%
COc1cccc(-c2nn(C)c3sc(C(=O)Nc4ccc5c(c4)OCCO5)cc23)c1	26.4%	.	-30.1%	3.16µM*	-3.7%
COc1ccc(-c2nn(C)c3sc(C(=O)Nc4cccc(F)c4)cc23)cc1OC	?	-85.0*	.	.	12.6%
O=C1/C(=C\c2ccccc2)SC(=S)N1CCC(=O)N1CCCCC1CCO (stereo not drawn)	-0.5%	-86.2*	164.2%	21.8%	2.4%
CCN(CC)c1ccc2cc(C(C)=O)c(=O)oc2c1	49.6%	44.9	-12.2%	-22.1%	-8.3%
O=C(N/N=C/c1c[nH]c2ccccc12)c1cc(-c2ccc(-c3ccccc3)cc2)n[nH]1	?	-73.7*	-36.5%	-26.2%	?
CCNc1ncc2nc(-c3cccs3)c(=O)n(CCC#N)c2n1	-20.2%	.	.	.	.
COC(=O)[C@]12C[C@H](CC(=O)N3CCOCC3)C(=O)N(Cc3ccccc3)C1=C[C@H](C1CCCC1)O[C@@H]2C	.	11.0	.	.	.
Cc1ccccc1CN1C[C@@H]2C[C@@H](c3cn[nH]c3-c3ccccc3)N3CCC[C@@]23C1=O	10.3%	-66.4*	24.0%	12.6µM*	-7.5%
COc1cc2ccccc2cc1C(=O)N1CCc2ccccc21	18.4%	-19.1	-15.8%	8.91µM*	2.4%
CCC(C(=O)Nc1ccccc1F)n1nc(C)c2c(C)n(-c3ccccc3)nc2c1=O (stereo not drawn)	-5.4%	?	14.4%	-15.5%	5.0%
CC(C)C(C(=O)O)N1C(=O)C2C3CCC(C3)C2C1=O (stereo not drawn)	-2.3%	2.2	.	.	.
CC(=NNC(=S)N1CC2CCC(CC2)C1)c1cccc(C)n1	-7.6%	-83.1*	.	?	.
CCOC(=O)N1CCN(C(=O)c2ccc3c(c2)sc2nc(-c4ccc(OC)cc4)cn23)CC1	-11.1%	.	136.1%	14.1µM*!	-2.2%
COc1cc2c3nnc(-c4ccccc4)c-3cn(Cc3ccccc3F)c2cc1OC	-15.2%	-97.3*	-14.7%	?	3.3%
COc1ccc(NC(=O)C2CC(c3ccccc3O)=NO2)cc1OC (stereo not drawn)	-13.8%	?	44.0%	?	1.0%
Cc1noc(C)c1CCC(=O)Nc1c(C(C)C)cccc1C(C)C	-20.7%	?	5.8%	-6.2%	?
CCc1ccc(-c2nc(CN3CCC(C(=O)NCCc4ccc(Cl)cc4)CC3)c(C)o2)cc1	?	7.4	.	.	0.2%
CC1CN(S(=O)(=O)c2ccc(C(=O)Nc3nnc(-c4ccco4)o3)cc2)CC(C)O1 (stereo not drawn)	8.4%	-1.8	-50.5%	11.4%	1.4%
O=C(COC(=O)c1ccncc1)Nc1cc(S(=O)(=O)N2CCOCC2)ccc1Cl	-6.1%	0.0	-6.2%	-1.0%	-14.3%
SMILES	FMDV antiviral	HCMV antiviral	AmpC inh no detg	HCV inh	AmpC detergent
COc1ccccc1N1CCN(C(=O)c2ccc(CSc3ccccc3)cc2)CC1	?	-92.4*	91.7%	-14.9%	?
CCNC(=O)c1ccccc1NC(=O)c1cccc(S(=O)(=O)N2CCC(C)CC2)c1	?	?	-12.8%	10µM*	1.9%
Cc1[nH]n(-c2ccccc2)c(=O)c1N=Nc1nccs1	3.7%	-96.0*	-21.3%	?	-2.2%
OC(CNc1ccnc2cc(Cl)ccc12)CNC1CCCCC1 (stereo not drawn)	-15.8%	-77.7*	.	?	.
O=C(C1CCC1)N1CCc2cc(S(=O)(=O)Nc3ccc4c(c3)OCCO4)ccc21	-20.5%	-81.5*	-28.7%	?	-3.0%
CCN(Cc1ccccc1)Cc1c(O)ccc2oc(C)c(C(=O)Nc3ccc(C)cc3C)c12	?	-12.3	.	.	0.1%
CC(=O)c1cccc(NC(=O)C2CCCN(c3nnc(-n4cccc4)s3)C2)c1 (stereo not drawn)	0.0%	-102.7*	.	.	6.1%
CCCc1cc(C(=O)Nc2ccc(C(=O)c3ccc(C)cc3)cc2)n(C)n1	-29.4%	-24.2	-18.1%	10µM*	8.6%
O=S(=O)(c1cccs1)N1CCN(CCOc2ccc(Cl)cc2)CC1	?	-81.8*	-5.9%	?	6.2%
CCNc1nc2c(c(=O)n(C)c(=O)n2C)n1Cc1ccc(Cl)cc1	0.0%	-65.6*	26.8%	3.55µM*	?
COc1ccc(-c2cn3c(n2)sc2cc(C(=O)NCc4ccccc4)ccc23)cc1	-14.3%	.	.	.	-6.8%
N#Cc1cc2c(nc1SCC(=O)Nc1cc(Cl)ccc1Cl)C1CCN2CC1	?	-87.7*	67.9%	?	-5.8%
CC(/C=N/N1CCN(Cc2ccccc2)CC1)=C\c1ccccc1	-4.9%	-103.8*	-3.1%	-11.5%	0.6%
Cc1ccc(NC(=O)CN2C(=O)COc3ccc(S(=O)(=O)NC4CCCC4)cc32)cc1N(C)C	-0.4%	-5.4	.	.	16.5%
COCc1cc(N2CCN(C(=O)OC(C)(C)C)C[C@@H]2C)ccc1N1CC[C@H](O)C1	.	76.4	.	.	.
CC(C)Cn1cc(NC(=O)NCc2ccc(Cl)cc2)c2ccccc2c1=O	-17.9%	-105.5*	.	.	16.0%
Cc1ccccc1Cc1c(C)nc2c(C(=O)N3CCN(Cc4ccc5c(c4)OCO5)CC3)cnn2c1C	?	?	.	14.1µM*	.
COc1ccc(C2c3cc4c(cc3OC(NNC(N)=O)C2C)OCO4)cc1 (stereo not drawn)	-21.4%	11.5	.	?	.
CN1CCN(C(=S)c2ccc(N(C)C)cc2)CC1	24.8%	-108.2*	-12.6%	-5.5%	?
CC[n+]1c(/C=C/c2c[nH]c3ccccc23)ccc2cc(C)ccc21	12.6µM*	-99.0*	-14.7%	4.47µM*	2.3%
